A selection: hits, their analogues and other compounds. The true share with any hit is near 1.6%.
KCNQ2 block – blocks the rat KCNQ2 potassium channel | CHO-K1 KCNQ2, FluxOR thallium flux, 20 min; hits give low values | B-score at 10 µM | 310,000 tested, 1.1% active | AID 2156;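 active = fluorescence ratio B-score at most minus 3 library SDs, with starting brightness B-score within 2 library SDs, cut at about -5.5 in these data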
Target sequence (O88943 whole entry, looked up): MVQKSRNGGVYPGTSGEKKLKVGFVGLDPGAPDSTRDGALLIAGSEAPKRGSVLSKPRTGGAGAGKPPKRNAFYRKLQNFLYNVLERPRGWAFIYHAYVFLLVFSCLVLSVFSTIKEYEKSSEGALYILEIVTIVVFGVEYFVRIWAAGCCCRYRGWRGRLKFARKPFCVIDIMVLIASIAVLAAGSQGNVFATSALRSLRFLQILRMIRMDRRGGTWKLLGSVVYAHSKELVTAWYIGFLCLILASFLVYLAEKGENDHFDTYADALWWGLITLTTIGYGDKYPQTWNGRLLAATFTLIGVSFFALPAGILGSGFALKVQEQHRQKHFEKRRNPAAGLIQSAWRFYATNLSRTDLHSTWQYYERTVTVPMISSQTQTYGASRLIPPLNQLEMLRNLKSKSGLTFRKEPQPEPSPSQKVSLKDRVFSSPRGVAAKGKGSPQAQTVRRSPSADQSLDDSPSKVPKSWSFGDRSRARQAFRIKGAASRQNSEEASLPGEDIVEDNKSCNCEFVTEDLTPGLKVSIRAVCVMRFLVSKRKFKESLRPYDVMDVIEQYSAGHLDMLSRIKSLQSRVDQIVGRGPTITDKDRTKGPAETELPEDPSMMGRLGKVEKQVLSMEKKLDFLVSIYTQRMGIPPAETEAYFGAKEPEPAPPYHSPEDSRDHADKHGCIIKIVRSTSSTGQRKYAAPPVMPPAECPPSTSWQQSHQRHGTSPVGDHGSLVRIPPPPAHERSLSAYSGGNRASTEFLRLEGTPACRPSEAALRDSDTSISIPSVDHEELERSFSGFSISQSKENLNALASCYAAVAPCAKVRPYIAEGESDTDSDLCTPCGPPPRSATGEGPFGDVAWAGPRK
KCNQ2 enhance – potentiators of rat KCNQ2 potassium channel; CHO-K1 KCNQ2, FluxOR thallium flux fluorescence; hits give high values; AID 2239; B-score at 10 µM; 310,000 tested, 0.54% active;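 active = fluorescence ratio B-score at least 3 SD of library B-scores, with initial fluorescence B-score within 3 of them, cut at about 5.3 in these data; same plate scores as AID 2156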;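 also: B-score of peak minus minimum over baseline fluorescence ratio after K+ and Tl+ stimulus; positive B-score means potentiation of KCNQ2 with more thallium influx and brighter signal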
The depositor's hits bear a star.

Results for COc1cc(-c2nnc(SCc3ccccc3Cl)o2)cc(OC)c1OC ?
KCNQ2 block: -6.83*; KCNQ2 enhance: -6.83

Results for CC(O)[C@H]1CN=C(N)N1CC(C)(C)C (some centres not stated) ?
KCNQ2 block: inactive; KCNQ2 enhance: 1.41

What do the screens show for `CCC(C)N(CCNC(=O)c1ccc(NC2=NC3CS(=O)(=O)CC3S2)cc1)Cc1ccco1` (configuration not stated)?
KCNQ2 block: inactive

What do the screens show for `CCN1CCN(S(=O)(=O)c2ccc(Cl)c(C(=O)Nc3ccccc3N3CCCC3)c2)CC1`?
KCNQ2 block: inactive

Results for CCCCCOC(=O)c1[nH]c2c(c1C)C(=O)CC(c1ccco1)C2 (configuration not stated) ?
KCNQ2 block: inactive

How did CN1CCN(NC(=O)c2cc(-c3ccc(Br)s3)nc3ccccc23)CC1 do in these assays?
KCNQ2 block: -5.69*; KCNQ2 enhance: -5.69

How did N#Cc1cn(CC(=O)N2CCCc3ccccc32)c2ccccc12 do in these assays?
KCNQ2 block: inactive; KCNQ2 enhance: 0.04

How did O=C(Cn1c(=O)c2cccn2c2cccnc21)N1CCN(c2ccc(Cl)cc2)CC1 do in these assays?
KCNQ2 block: -7.64*; KCNQ2 enhance: -7.64

What do the screens show for `CCOC(=O)N1CCN(C(=O)C2CCN(S(=O)(=O)c3cc(C)ccc3OC)CC2)CC1`?
KCNQ2 block: inactive

Results for COc1cccc2[nH]c3c(N4CCN(Cc5ccc6c(c5)OCO6)CC4)ncnc3c12 ?
KCNQ2 block: inactive; KCNQ2 enhance: 1.12

How did O=[N+]([O-])c1ccc(NC(=S)NCc2ccncc2)cc1 do in these assays?
KCNQ2 block: inactive; KCNQ2 enhance: 1.63

How did COc1cc(C2C3C(=O)N(Cc4ccccc4)C(=O)C3ON2c2ccccc2)cc(OC)c1OC (configuration not stated) do in these assays?
KCNQ2 block: -6.36*; KCNQ2 enhance: -6.36

How did COc1ccc(N2C(=O)/C(=C\c3ccco3)N=C2SCC(=O)N(C(C)C)C(C)C)cc1Cl do in these assays?
KCNQ2 block: inactive

How did CC1=Nc2ccccc2N=C(NC(=O)CN2CCN(c3ccccc3)CC2)C1c1ccccc1 (configuration not stated) do in these assays?
KCNQ2 block: -6.53*; KCNQ2 enhance: -6.53

Results for Cc1ccc(N=Nc2c(N)[nH]n3c(=O)cc(-c4ccccc4)nc23)cc1 ?
KCNQ2 block: inactive; KCNQ2 enhance: 4.35

What do the screens show for `O=C(OCn1ncc(Br)c(Br)c1=O)c1ccccc1Cl`?
KCNQ2 block: inactive

Results for CCOC(=O)c1sc(=NC(=O)c2ccc(OC(C)C)cc2)n(C)c1C ?
KCNQ2 block: inactive

What do the screens show for `CC(C)(C)C1CCC2(CC1)C(C#N)=C(SCC(=O)Nc1ccccc1)NC(=O)C2C#N` (configuration not stated)?
KCNQ2 block: inactive; KCNQ2 enhance: 0.25

Results for O=C(CN1C(=O)COc2ccc(S(=O)(=O)N3CCCC3)cc21)NC1CCCCCCC1 ?
KCNQ2 block: inactive; KCNQ2 enhance: 10.8*

Results for CCOC(=O)c1sc2nccc(N(C)C)c2c1N=CNOCc1c(F)cccc1Cl ?
KCNQ2 block: -6.23*; KCNQ2 enhance: -6.23

How did O=C(C[n+]1cc2ccccc2c2ccccc21)c1ccccc1 do in these assays?
KCNQ2 block: inactive; KCNQ2 enhance: 0.02

Results for Cc1ccc(NC(=S)N2CCC(NC(=O)c3ccc(C)cc3)CC2)cc1 ?
KCNQ2 block: inactive

How did O=C(c1ccccn1)N1N=C2/C(=C/c3ccccc3)CCCC2C1c1ccccc1 (configuration not stated) do in these assays?
KCNQ2 block: inactive

How did O=C(OCC(=O)N1CCN(C(=O)c2ccco2)CC1)c1cc(-c2cccc(Br)c2)nc2ccccc12 do in these assays?
KCNQ2 block: -7.01*; KCNQ2 enhance: -7.01

Results for CCCCCCNc1nc(NCc2ccco2)nc(OCC)n1 ?
KCNQ2 block: -6.06*; KCNQ2 enhance: -6.06

How did Cc1cccc(OCc2nnc(SCC(=O)N3c4ccccc4CC3C)n2C)c1C (configuration not stated) do in these assays?
KCNQ2 block: -6.03*; KCNQ2 enhance: -6.03

How did CS(=O)(=O)c1ccc(-n2nnc3ccccc32)c([N+](=O)[O-])c1 do in these assays?
KCNQ2 block: inactive

What do the screens show for `O=C(CC1S/C(=N\S(=O)(=O)c2ccc(F)cc2)N(c2ccccc2)C1=O)Nc1ccccc1` (configuration not stated)?
KCNQ2 block: inactive

Results for CC1(C(=O)c2ccccc2)C2c3c(ccc4ccccc34)OC(=O)C21C(=O)N1CCOCC1 (configuration not stated) ?
KCNQ2 block: -7.87*; KCNQ2 enhance: -7.87

Results for Cc1cc(Nc2ccc(Cl)cc2)nc(NCc2ccccc2)n1 ?
KCNQ2 block: inactive

What do the screens show for `CC(c1cccs1)N(Cc1ccco1)C(=O)Nc1ccc(Cl)c(Cl)c1` (configuration not stated)?
KCNQ2 block: -12.7*; KCNQ2 enhance: -12.7

What do the screens show for `COc1ccc(C(=O)NCCS(=O)(=O)N(C)Cc2ccccc2)cc1`?
KCNQ2 block: inactive; KCNQ2 enhance: 0.57

How did Cn1c(=O)n(C)c2cc(N3CCCCC3)c(NC(=O)c3cccc(Cl)c3)cc21 do in these assays?
KCNQ2 block: inactive

What do the screens show for `O=C(CN(Cc1ccco1)C(=O)c1cccc(Cl)c1)Nc1c(Cl)cc(Cl)cc1Cl`?
KCNQ2 block: -5.74*; KCNQ2 enhance: -5.74

Results for Cc1cccn2cc(-c3ccc(F)cc3)nc12 ?
KCNQ2 block: inactive; KCNQ2 enhance: 1.9

How did CSc1nsc(SC)c1C(=O)NC(=O)Nc1cccnc1 do in these assays?
KCNQ2 block: inactive; KCNQ2 enhance: 1.37

What do the screens show for `COc1ccc(C=O)cc1COc1ccccc1F`?
KCNQ2 block: inactive

What do the screens show for `Cn1nc(C(=O)N2CCc3ccccc3C2)c2ccccc2c1=O`?
KCNQ2 block: inactive; KCNQ2 enhance: 2.59

How did O=c1c2ccccc2nc(/C=C/c2cccc([N+](=O)[O-])c2)n1CCO do in these assays?
KCNQ2 block: inactive

What do the screens show for `CCCC1=Nc2cc(C(=O)N3CCN(c4ccccn4)CC3)ccc2Sc2ccc(C)cc21`?
KCNQ2 block: -5.65*; KCNQ2 enhance: -5.65

How did CCCOc1ccc(C(CC(=O)O)NC(=O)c2sc3ccccc3c2Cl)cc1 (configuration not stated) do in these assays?
KCNQ2 block: inactive; KCNQ2 enhance: 0.21

Results for CC12CCC(=O)N1C(C(=O)Nc1cc(C(F)(F)F)ccc1N1CCCCC1)CS2 (configuration not stated) ?
KCNQ2 block: -6.05*; KCNQ2 enhance: -6.05

Results for CCCc1cc(N2CCCC(C(=O)Nc3ccc(OC)cc3OC)C2)n2ncnc2n1 (configuration not stated) ?
KCNQ2 block: inactive; KCNQ2 enhance: 0.41

What do the screens show for `COc1ccc2cc(C#N)c(SCC(=O)NNC(=O)Cc3ccccc3)nc2c1`?
KCNQ2 block: -6.21*; KCNQ2 enhance: -6.21

What do the screens show for `Cc1cc(C)cc(-n2ccnc2SCC(=O)Nc2ccc3c(c2)OCCO3)c1`?
KCNQ2 block: inactive; KCNQ2 enhance: 0.55

Results for COc1c(CC=C(C)C)cc(C2CC(=O)c3c(O)cc(O)cc3O2)cc1CC=C(C)C (configuration not stated) ?
KCNQ2 block: -5.6*; KCNQ2 enhance: -5.6

Results for COc1cccc(/C=N/NC(=O)CCCC(=O)Nc2ccc(Br)cc2)c1 ?
KCNQ2 block: inactive

How did Clc1ccc(CSc2nncn2-c2ccc3c(c2)OCCO3)cc1 do in these assays?
KCNQ2 block: -7.7*; KCNQ2 enhance: -7.7

What do the screens show for `Cc1ccc(-n2c(=S)sc3c(=O)n(-c4ccccc4F)c(SCC(=O)O)nc32)cc1C`?
KCNQ2 block: inactive; KCNQ2 enhance: 0.91

Results for COc1cccc(OCc2nnc(SCC(=O)NCc3ccco3)n2CCc2ccccc2)c1 ?
KCNQ2 block: -6.82*; KCNQ2 enhance: -6.82

How did Cc1ccc(C(=O)CSC2=C(C#N)C(c3ccco3)C3=C(CC(C)(C)CC3=O)N2)cc1 (configuration not stated) do in these assays?
KCNQ2 block: inactive; KCNQ2 enhance: 0.27

Results for COc1ccc(CN2CCC(=O)N([C@H](CO)c3ccccc3)CC2)cc1OC ?
KCNQ2 block: inactive; KCNQ2 enhance: 0.03

Screens: PubChem, Johns Hopkins Ion Channel Center
